Data on six molecules can be found in PubChem BioAssay (NCI).

SMILES strings stand for the structures. About 83,000 compounds went through this panel and 20% of them were active in at least one assay; those are over-represented in the sample as a whole.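 Percent growth is the endpoint: 0 to 100 indicates growth inhibition (40 means 60% inhibition), 0 means no net growth, and negative values indicate cell death.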 A number with no mark means an inactive call. Active and inactive are the calls of the source. Rule for the calls: active = growth percent below 10; inactive = the rest.

In this assay the test system is MDA-MB-468 breast. Put plainly: NCI-60 one-dose screen, 48 h (100 = growth as untreated, 0 = no growth, -100 = all killed). The conditions noted are these: 10 µM unless noted.
On to `COc1cc(C(=O)/C=C/c2cc(-c3ccc4c(c3)OCO4)n[nH]2)cc(OC)c1OC`, for which the growth is 29.1%.
The value for `N#CC1=C(N)Oc2cc(N)ccc2C1c1ccc(F)cc1` (stereo unspecified) was 45.1%; that for `Cc1cccc[n+]1CCC[n+]1ccccc1C` was 103%; that for `Nc1nc2c(c(=O)[nH]1)C1(C(=O)Nc3ccccc31)c1c(nc(N)[nH]c1=O)N2` was 101%.
Turning to `CCOC(=O)CSc1nnc(-c2cc3c([nH]c4ccccc43)c(-c3cccc(O)c3)n2)n1-c1ccc(C)cc1`, the growth was 27.2%.
With `O=C1/C(=C\C(Cl)=C/c2ccc([N+](=O)[O-])cc2)SC(=S)N1CCc1ccc(O)cc1`, the growth was -84.7% (active).
